Measured values: the supplement of paper PMC11732987, “Enantioselective OTUD7B fragment discovery through chemoproteomics screening and high-throughput optimisation” (Communications Chemistry, 2025)
Unmarked numbers belong to inactive results.

compound: COc1cccc(CN(C)C(=O)CCl)c1; experiment: log2 ratio of Biotin-Ahx-Ub-VS probe labelling (compound/DMSO); higher = less target engagement, active = hit call of the paper (q ≤ 0.05, log2 ratio ≤ -1); settings: compound concentration: 50uM; treatment time: 3 h
Description: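 Round 2 competitive ABPP in HEK293T lysate. Compounds were tested at 50 and 200 µM for 3 h, followed by Biotin-Ahx-Ub-VS enrichment and diaPASEF LC-MS/MS. Values are the average log2 ratio (compound/DMSO) from an unpaired t-test (n=3 treated, n=26 DMSO).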

UniProt Q92560, sequence (Q92560 whole entry): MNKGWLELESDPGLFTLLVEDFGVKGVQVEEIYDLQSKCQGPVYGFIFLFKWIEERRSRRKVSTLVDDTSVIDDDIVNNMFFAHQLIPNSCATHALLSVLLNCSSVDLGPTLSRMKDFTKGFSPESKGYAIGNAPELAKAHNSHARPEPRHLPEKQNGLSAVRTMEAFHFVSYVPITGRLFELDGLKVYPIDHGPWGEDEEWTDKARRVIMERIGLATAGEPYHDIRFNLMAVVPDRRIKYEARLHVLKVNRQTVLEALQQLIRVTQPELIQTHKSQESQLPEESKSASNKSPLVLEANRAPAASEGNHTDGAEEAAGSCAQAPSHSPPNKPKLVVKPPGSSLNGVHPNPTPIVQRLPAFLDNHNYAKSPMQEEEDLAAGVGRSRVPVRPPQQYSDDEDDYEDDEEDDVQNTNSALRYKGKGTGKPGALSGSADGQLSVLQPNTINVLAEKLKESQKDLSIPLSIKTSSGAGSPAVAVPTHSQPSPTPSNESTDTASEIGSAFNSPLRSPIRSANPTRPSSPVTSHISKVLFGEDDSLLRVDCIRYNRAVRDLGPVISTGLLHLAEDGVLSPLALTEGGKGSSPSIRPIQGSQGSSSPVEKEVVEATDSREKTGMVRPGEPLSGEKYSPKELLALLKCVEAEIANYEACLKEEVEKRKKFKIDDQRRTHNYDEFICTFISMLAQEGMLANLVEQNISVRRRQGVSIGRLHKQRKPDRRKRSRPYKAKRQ
UniProt Q9Y4E8, sequence (Q9Y4E8 whole entry): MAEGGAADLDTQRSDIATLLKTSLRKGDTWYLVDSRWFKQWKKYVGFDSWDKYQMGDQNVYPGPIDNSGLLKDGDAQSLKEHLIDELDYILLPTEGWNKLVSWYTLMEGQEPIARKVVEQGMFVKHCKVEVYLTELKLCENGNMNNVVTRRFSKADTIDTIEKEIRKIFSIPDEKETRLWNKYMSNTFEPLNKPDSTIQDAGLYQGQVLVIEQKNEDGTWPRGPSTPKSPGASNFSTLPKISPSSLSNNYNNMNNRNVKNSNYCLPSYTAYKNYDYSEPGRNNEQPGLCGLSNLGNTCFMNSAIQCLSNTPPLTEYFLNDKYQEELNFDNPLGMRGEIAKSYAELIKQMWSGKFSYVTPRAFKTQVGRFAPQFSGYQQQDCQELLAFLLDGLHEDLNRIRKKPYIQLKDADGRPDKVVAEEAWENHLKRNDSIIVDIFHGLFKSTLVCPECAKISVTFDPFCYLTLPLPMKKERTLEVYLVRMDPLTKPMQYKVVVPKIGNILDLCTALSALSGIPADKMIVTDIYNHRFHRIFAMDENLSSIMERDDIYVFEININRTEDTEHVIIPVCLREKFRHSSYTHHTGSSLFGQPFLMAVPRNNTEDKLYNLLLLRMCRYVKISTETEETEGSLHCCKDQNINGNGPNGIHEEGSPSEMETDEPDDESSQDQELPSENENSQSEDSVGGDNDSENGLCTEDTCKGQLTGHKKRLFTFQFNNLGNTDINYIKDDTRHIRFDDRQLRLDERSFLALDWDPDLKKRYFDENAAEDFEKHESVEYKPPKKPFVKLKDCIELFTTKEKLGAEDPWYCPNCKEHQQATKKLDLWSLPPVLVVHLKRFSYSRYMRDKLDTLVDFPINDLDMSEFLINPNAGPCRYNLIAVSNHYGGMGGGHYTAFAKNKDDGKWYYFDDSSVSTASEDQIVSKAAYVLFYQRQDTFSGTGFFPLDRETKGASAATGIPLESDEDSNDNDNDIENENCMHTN
UniProt P15374, sequence (P15374 whole entry): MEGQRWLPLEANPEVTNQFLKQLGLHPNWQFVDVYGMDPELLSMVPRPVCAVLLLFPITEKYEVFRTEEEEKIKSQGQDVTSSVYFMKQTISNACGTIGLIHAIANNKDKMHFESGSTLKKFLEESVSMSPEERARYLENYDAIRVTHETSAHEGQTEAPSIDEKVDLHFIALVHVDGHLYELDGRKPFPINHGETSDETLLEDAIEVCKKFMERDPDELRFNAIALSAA
UniProt Q9UPT9, sequence (Q9UPT9 whole entry): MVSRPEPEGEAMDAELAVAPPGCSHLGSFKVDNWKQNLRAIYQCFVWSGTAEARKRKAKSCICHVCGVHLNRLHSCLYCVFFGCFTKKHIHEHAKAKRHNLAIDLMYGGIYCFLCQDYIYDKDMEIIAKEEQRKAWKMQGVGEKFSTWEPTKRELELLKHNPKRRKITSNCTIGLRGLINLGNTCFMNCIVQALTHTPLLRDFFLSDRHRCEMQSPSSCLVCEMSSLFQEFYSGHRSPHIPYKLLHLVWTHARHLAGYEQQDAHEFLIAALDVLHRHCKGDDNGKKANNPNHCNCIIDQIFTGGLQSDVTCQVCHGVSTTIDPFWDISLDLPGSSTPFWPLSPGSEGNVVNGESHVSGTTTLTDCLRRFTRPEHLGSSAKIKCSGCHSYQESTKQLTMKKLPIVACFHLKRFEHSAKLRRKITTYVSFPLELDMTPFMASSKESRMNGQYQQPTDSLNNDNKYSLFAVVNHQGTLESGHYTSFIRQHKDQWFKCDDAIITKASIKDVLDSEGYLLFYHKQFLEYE
UniProt Q9UPU5, sequence (Q9UPU5 whole entry): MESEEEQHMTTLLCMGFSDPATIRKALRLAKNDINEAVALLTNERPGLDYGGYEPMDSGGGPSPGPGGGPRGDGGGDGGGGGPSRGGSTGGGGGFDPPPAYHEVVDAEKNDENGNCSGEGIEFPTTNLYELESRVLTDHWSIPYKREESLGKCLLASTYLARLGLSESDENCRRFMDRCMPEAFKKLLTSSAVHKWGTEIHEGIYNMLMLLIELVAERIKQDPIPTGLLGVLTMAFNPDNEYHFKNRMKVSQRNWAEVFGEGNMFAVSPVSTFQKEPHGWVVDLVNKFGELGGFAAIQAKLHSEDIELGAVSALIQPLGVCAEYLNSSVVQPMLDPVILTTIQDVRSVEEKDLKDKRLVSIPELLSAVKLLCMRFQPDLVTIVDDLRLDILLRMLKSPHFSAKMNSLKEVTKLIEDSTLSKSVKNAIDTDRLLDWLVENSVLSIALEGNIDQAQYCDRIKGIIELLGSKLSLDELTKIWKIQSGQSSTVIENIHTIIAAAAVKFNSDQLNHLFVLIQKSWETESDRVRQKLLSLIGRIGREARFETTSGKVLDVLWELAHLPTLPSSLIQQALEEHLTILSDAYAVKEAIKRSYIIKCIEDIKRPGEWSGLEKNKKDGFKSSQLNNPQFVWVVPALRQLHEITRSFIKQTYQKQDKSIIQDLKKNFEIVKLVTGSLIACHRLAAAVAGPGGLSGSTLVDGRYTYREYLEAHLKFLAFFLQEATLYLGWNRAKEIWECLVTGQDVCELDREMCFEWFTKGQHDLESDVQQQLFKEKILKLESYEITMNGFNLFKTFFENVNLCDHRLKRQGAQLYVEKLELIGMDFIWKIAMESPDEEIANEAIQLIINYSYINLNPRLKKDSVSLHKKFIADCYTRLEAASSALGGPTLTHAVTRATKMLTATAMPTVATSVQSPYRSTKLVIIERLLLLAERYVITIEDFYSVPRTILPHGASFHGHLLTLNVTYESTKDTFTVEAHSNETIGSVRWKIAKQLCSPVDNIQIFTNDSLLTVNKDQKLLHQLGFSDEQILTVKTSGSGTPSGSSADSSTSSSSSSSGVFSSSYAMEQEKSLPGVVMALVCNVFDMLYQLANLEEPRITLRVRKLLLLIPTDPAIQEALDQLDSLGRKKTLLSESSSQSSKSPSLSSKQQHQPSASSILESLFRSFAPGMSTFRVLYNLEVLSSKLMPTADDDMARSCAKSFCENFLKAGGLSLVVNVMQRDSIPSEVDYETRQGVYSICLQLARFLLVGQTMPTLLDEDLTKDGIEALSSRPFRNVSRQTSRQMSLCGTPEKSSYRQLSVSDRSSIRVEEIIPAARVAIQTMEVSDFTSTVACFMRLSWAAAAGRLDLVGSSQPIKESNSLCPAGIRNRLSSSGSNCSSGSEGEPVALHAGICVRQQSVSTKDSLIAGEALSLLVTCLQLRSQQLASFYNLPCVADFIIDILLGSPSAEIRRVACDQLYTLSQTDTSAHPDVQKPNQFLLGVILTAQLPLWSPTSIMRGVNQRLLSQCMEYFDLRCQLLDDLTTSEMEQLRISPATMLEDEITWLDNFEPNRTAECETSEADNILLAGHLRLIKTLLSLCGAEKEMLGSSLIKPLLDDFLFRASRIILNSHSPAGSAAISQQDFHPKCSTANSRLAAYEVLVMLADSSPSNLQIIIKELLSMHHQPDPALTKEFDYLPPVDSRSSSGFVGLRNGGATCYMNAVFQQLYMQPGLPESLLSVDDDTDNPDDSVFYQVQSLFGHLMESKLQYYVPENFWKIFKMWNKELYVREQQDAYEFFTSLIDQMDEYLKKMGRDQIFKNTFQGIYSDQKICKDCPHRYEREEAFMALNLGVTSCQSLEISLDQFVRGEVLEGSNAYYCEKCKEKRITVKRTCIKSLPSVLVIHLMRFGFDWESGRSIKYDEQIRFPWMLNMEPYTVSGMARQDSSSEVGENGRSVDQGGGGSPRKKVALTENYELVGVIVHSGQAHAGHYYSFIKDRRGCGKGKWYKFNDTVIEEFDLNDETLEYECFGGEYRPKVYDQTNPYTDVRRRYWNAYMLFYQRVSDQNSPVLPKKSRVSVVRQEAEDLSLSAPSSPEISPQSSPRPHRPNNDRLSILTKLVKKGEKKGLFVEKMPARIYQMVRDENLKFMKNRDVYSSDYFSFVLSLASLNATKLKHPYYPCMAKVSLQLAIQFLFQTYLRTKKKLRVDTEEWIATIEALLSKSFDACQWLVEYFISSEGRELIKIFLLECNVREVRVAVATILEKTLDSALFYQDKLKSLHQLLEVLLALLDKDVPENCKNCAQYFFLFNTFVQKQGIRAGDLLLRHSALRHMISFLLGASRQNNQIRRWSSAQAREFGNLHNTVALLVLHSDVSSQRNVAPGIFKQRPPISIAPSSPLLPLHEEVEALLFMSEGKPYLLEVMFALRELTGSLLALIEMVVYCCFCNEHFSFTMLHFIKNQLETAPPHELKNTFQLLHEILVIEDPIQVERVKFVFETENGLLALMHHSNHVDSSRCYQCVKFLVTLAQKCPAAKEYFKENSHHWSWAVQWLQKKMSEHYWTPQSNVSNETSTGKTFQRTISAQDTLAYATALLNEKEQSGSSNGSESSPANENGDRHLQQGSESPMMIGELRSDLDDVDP

Row | Target | log2 ratio of Biotin-Ahx-Ub-VS probe labelling
1 | USP22 (UniProt Q9UPT9) | 0.0954
2 | USP24 (UniProt Q9UPU5) | 0.0304
3 | USP12 (UniProt O75317) | -0.38
4 | USP15 (UniProt Q9Y4E8) | -0.185
5 | VCPIP1 (UniProt Q96JH7) | -0.139
6 | USP34 (UniProt Q70CQ2) | -0.106
7 | UCHL3 (UniProt P15374) | -0.285
8 | BAP1 (UniProt Q92560) | -1.22 (active)

same assay, conditions: compound concentration: 200uM; treatment time: 3 h

Row | Target | log2 ratio of Biotin-Ahx-Ub-VS probe labelling
9 | USP22 (UniProt Q9UPT9) | -0.231
10 | USP24 (UniProt Q9UPU5) | -0.88
11 | USP12 (UniProt O75317) | 0.0984
12 | USP15 (UniProt Q9Y4E8) | -0.33
13 | VCPIP1 (UniProt Q96JH7) | -0.277
14 | USP34 (UniProt Q70CQ2) | -0.024
15 | UCHL3 (UniProt P15374) | -0.275
16 | BAP1 (UniProt Q92560) | -3.29 (active)
